Drawing on PubChem BioAssay AID1224860 (National Center for Advancing Translational Sciences (NCATS), 2016), this text covers Potency for 13 molecules.

Results filed as inconclusive are left out. Where a call stands in place of a potency, no number is given. Active and inactive are the calls of the source. The call rests on the fitted dose curve; in most records, active means well fitted cell-killing curve with a large enough effect; inconclusive means small, poorly fitted or top-dose-only effect; inactive means flat fitted curve, though single readings scatter.

The nature of the experiment: Compound cytotoxicity measured by an ATP content assay as a counter-screen for lead compounds in human iPSC derived neural progenitor cells (hNPCs). The conditions noted are these: human iPSC-derived NPC viability, ATP luminescence; series mostly up to 46.1 µM. Here is the method:
National Center for Advancing Translational Sciences [NCATS] Johns Hopkins University School of Medicine Florida State University Assay Overview: Many compounds can cause cytotoxicity at high compound concentrations. […] The compound cytotoxicity may also cause side effects or toxicity in human. Thus, the compound cytotoxicity needs to be measured in each cell type and each compound incubation time - same as these in the compound screening assay. The compound cytotoxicity can be measured by cell viability assays such as the ATP content assay. We use an ATP content assay kit for cell viability measurement. It measures ATP content (level) in human iPSC derived neural progenitor cells (hNPCs) using a luminescence readout that is proportional to viable cell numbers. Decrease in the luminescence signal after the compound treatment indicates reduced cell viability and cell death caused by compound treatment.
Assay Protocol Summary: The medium for hNPCs consists of DMEM/F12, N2 supplement (ThermoFisher, Cat.# 17502048), NEAA (ThermoFisher, Cat. # 11140050), 2 ug/ml heparin, 2 uM cyclopamine, and B27 (ThermoFisher, Cat. # 17504044). The ATP content assay kit (PerkinElmer, Cat.# 6016731) was used to determine cell viability. The reagent was reconstituted and prepared as described by the manufacturer. Cells were seeded in 384- or 1536-well assay plates and cultured at 37 C with 5% CO2 for 16 to 20 hours. The typical cell seeding density in the 1536-well plate assay is 350 cells/well in 3 ul medium for hNPCs in the tissue cultured treated/PDL coated plates. Compounds were added to cells and incubated for a specific time such as 6, 24, or 72 hours before addition of the reagent mixture of the ATP content assay kit at 1:1 ratio. After incubation at room temperature for 10 minutes, the luminescence intensity in assay plates was measured using a ViewLux plate reader (PerkinElmer). […] The percentage inhibitions of the decreased cell viability by small molecules were then calculated that indicate compound cytotoxicity.
As for `COP(=S)(OC)SCN1C(=O)c2ccccc2C1=O`, the Potency entry was “inactive”.
For `COC1(CS(=O)c2ccccc2)CCN(CCc2c[nH]c3ccc(F)cc23)CC1` (stereo not drawn) the value was “inactive”.
The result for `CC(C)N[C@@H]1CCn2c(=O)[nH]c3cccc(c32)[C@@H]1O` reads “inactive”; that for `O=C1CCC[C@@H]2[C@H]3CCCN4CCC[C@@H](CN12)[C@@H]34`, “inactive”; that for `CC(O)CN1CCN(CC(=O)[O-])CCN(CC(=O)[O-])CCN(CC(=O)[O-])CC1.[Gd+3]` (stereo not drawn), “inactive”.
The result for `S=C(SSC(=S)N1CCCCC1)N1CCCCC1` reads 245 nM (active); that for `CN1CC[C@@]2(C)c3cc(OC(=O)Nc4ccccc4)ccc3N(C)[C@@H]12`, “inactive”.
Turning to `O=c1c2ccccc2[se]n1-c1ccccc1`, the Potency was 12300 nM (active).
The result for `CC(C)[C@H]1C(=O)N[C@H](CO)Cc2c[nH]c3cccc(c23)N1C` reads “inactive”; that for `CC(C)[N+](C)(CCC(C(N)=O)(c1ccccc1)c1ccccc1)C(C)C`, “inactive”.
The result for `Oc1ccc([C@H]2CNCc3c2ccc(O)c3O)cc1O` reads “inactive”; that for `O=C1C=CC[C@@H]2[C@H]3CCCN4CCC[C@@H](CN12)[C@@H]34`, “inactive”; that for `Cc1ccc([N+](=O)[O-])[c]2c1[O][Hg]2`, 869 nM (active).
